# Measured values published in the supplement of paper PMC8699584.
# “And” between values parts separate entries of the source, which are not always exact repeats. Equal entries are not always repeated. Structures can show the parent of a compound that is named as a salt. ± gives the standard deviation of the averaged measurements.
# Legend:
# Molm13 = test: cell viability relative to DMSO control (bortezomib = 0%); higher = less growth inhibition; conditions: 10 nM; 72 h
# In short: (§1)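 Cell viability was assessed by CellTiter-Glo luminescence. Acute myeloid leukemia cells were seeded at 1000 cells per well in 50 µL on a 384-well library of 679 compounds at a single 10 nM dose for 72 h. Per-plate linear regression set DMSO-treated cells at 100% and positive-control-treated cells at 0%.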
# Mv4-11 = test: as above; conditions: 10 nM; 72 h
# In short: as §1
SMILES,cell viability (Molm13),cell viability (Mv4-11)
N#CC(c1ccnc(NCCc2cccnc2)n1)c1nc2ccccc2s1 (stereo not given),105 ± 26%,109 ± 28%
COc1cc(Nc2ncc(F)c(Nc3ccc4c(n3)NC(=O)C(C)(C)O4)n2)cc(OC)c1OC,105 ± 3.9%,99.7 ± 6.4%
COc1cc(OC)c(/C=C/S(=O)(=O)Cc2ccc(OC)c(NCC(=O)O)c2)c(OC)c1,99.3 ± 23%,124 ± 8.1%
CC1(C)CNc2cc(NC(=O)c3cccnc3NCc3ccncc3)ccc21 [Motesanib Diphosphate (AMG-706)],89.2 ± 9.9%,106 ± 12%
O=C1NC(=O)/C(=C/c2ccc3nccnc3c2)S1,102 ± 17%,113 ± 4.8%
Cn1cc(-c2ccc3ncc(Cc4ccc5ncccc5c4)n3n2)cn1,100 ± 16%,119 ± 16%
N#CCC(C1CCCC1)n1cc(-c2ncnc3[nH]ccc23)cn1 (stereo not given),112 ± 15%,113 ± 13%
CC(C)(C)c1nc(-c2cccc(NS(=O)(=O)c3c(F)cccc3F)c2F)c(-c2ccnc(N)n2)s1,98.4 ± 6.6%,124 ± 2.6%
CN1C(=O)C(c2c[nH]c3ccccc23)=C(c2c[nH]c3ccccc23)C1=O [Bisindolylmaleimide V],124 ± 11%,113 ± 9.1%
O=S(=O)(c1cccc2cnccc12)N1CCCNCC1 [Fasudil (HA-1077) hydrochloride],91.5 ± 1.8%,104 ± 5%
S=C(NCc1ccc2c(c1)OCO2)N1CCN(c2ncnc3c2oc2ccccc23)CC1 [Amuvatinib(MP470)],101 ± 10%,103 ± 15%
O=C(c1cccc(Cl)c1F)N1CCN(Cc2cccc(Nc3nccs3)n2)CC1,95.9 ± 11%,115 ± 9.6%
c1cc(-c2cnn3cc(-c4ccc(OCCN5CCCCC5)cc4)cnc23)ccn1,95.5 ± 6%,117 ± 10%
N#C/C(=C\c1ccc(O)c(O)c1)C(=O)NCc1ccccc1,96.4 ± 11%,100.7 ± 0.73%
CC(=O)Nc1cccc(-n2c(=O)n(C3CC3)c(=O)c3c(Nc4ccc(I)cc4F)n(C)c(=O)c(C)c32)c1,101 ± 25%,107 ± 1.9%
CNC(=O)c1cc(Oc2ccc(NC(=O)Nc3ccc(Cl)c(C(F)(F)F)c3)cc2)ccn1,45 ± 3.3%,45.2 ± 5.3%
Cc1ccc(NC(=O)c2ccc(CN3CCN(C)CC3)cc2)cc1Nc1nccc(-c2cccnc2)n1 [Imatinib (mesylate)],111 ± 16%,121 ± 22%
NS(=O)(=O)c1ccc(Nc2nc(OCC3CCCCC3)c3[nH]cnc3n2)cc1,104 ± 34%,109 ± 13%

SMILES,cell viability (Molm13),cell viability (Mv4-11)
Cc1nc(NC(=O)N2CCC[C@@H]2C(N)=O)sc1-c1ccnc(C(C)(C)C(F)(F)F)c1 [BYL-719(Alpelisib)],113 ± 6.5%,102 ± 15%
C[N+](C)(C)CC(=O)O [Betaine hydrochloride],86.4 ± 9.4%,101 ± 9.6%
O=C(NOC[C@H](O)CO)c1ccc(F)c(F)c1Nc1ccc(I)cc1F,89.4% and 96.2%,95.5% and 86.8%
CC(C)c1ccc2c(c1)CC[C@H]1[C@](C)(CN)CCC[C@]21C [Leelamine],96.7 ± 8.5%,101 ± 9.8%
N#Cc1c(Oc2ccc(F)c(NC(=O)Cc3cccc(C(F)(F)F)c3)c2)ccc2nc(NC(=O)C3CC3)sc12,105 ± 12%,114 ± 6.7%
CN1CCN(c2cccc(Nc3nc4c(-c5ccc(S(C)(=O)=O)cc5)cccn4n3)c2)CC1,118 ± 14%,101 ± 7.2%
CC1(COc2ccc3c(c2)ncn3-c2ccc3cccc(N4CCC(N)CC4)c3n2)COC1 [Crenolanib],14.9 ± 3.8%,18.2 ± 5.8%
Cc1cc(Nc2nc(N[C@@H](C)c3ccc(F)cc3)c(C#N)cc2F)n[nH]1,123 ± 7.3%,99.4 ± 3.3%
COc1cc(OC)c(C=C2C(=O)Nc3ccccc32)c(OC)c1,104 ± 6.9%,100 ± 12%
O=C(Nc1cc(C(F)(F)F)ccc1N1CCCCC1)c1ccncc1,99.5 ± 9.8%,129 ± 17%
Nc1cccc(-c2nc(N3CCOCC3)c3oc4ncccc4c3n2)c1 [PIK-inhibitors],82.5 ± 19%,103 ± 15%
CCOc1cc2ncc(C#N)c(Nc3ccc(F)c(Cl)c3)c2cc1NC(=O)/C=C/CN(C)C [Pelitinib (EKB-569)],104 ± 12%,104 ± 3.4%
O=C1Cc2c([nH]c3ccc(Br)cc23)-c2ccccc2N1 [Kenpaullone],88 ± 2.5%,111 ± 5.9%
Nc1nc2cc(-c3ccc4ncc(C(=O)N5CCOCC5)n4c3)ccc2o1,98.5 ± 2.2%,105 ± 16%
CCOc1cn(-c2ccc(F)cc2C)nc1C(=O)Nc1ccc(Oc2ccnc3cc(OC)c(OC)cc23)c(F)c1,112 ± 20%,109 ± 2.8%
Cn1cnc2c(NCc3ccccc3)nc(NCCO)nc21 [Olomoucine],106 ± 16%,104.2 ± 1%
Nc1nccc(Oc2ccc(NC(=O)c3c[nH]cc(-c4ccc(F)cc4)c3=O)cc2F)c1Cl,60.9 ± 5.7%,83.1 ± 3.7%
